Bioassay records (PubChem BioAssay)
Tau FP inhib = blocks human tau fibril formation measured by polarization. AID 1468. K18 P301L tau heparin fibrillization, Alexa594 FP, 6 h. Potency, µM (highest dose often 57.7 µM), for inactives: at the top dose activity, negative = inhibition, actives largely listed as inhibitors. actives 0.39% (n = 280,000); also: nearly all actives have a fitted effect of over 55% in size
Target sequence (P10636 561-689 P618L limits assumed): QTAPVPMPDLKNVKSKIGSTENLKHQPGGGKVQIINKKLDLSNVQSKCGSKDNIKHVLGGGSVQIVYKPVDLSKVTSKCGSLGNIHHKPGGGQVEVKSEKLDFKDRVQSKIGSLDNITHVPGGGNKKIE
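Steps: dispense K18 P301L tau (15 uM plus 0.24 uM Alexa 594 tracer, final) in pH 7 sodium acetate; add compound; add heparin (20 uM final); incubate 6 hr, 37 C; add ThT (30 uM final); after 1 hr ambient, read FP.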
VP16 counter = Gal4-VP16 reporter inhibition counter-screen | actives 3.5% (n = 310,000) | Potency, µM (top dose mostly 53.6 µM), without a hit: top-dose activity, negative = inhibition, hits mostly inhibitors | Drosophila S2 Gal4-VP16 UAS-luciferase, luminescence, 20 h | AID 2546;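 also: Gal4-VP16 expression switched on by copper sulfate through the metallothionein promoter; nearly all actives have a fitted effect of over 50% in size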
RORgamma inh = blocks mouse ROR gamma transcriptional activity; P51450; Drosophila S2 Gal4-RORgamma UAS-luciferase reporter, 20 h; Potency, µM (highest dose often 53.6 µM), for the others: at the top dose activity change, negative = inhibition, hits mostly inhibitors; actives 5.4% (n = 310,000); also: nearly all actives have a fitted effect of over 60% in size
Target sequence (P51450 whole entry, looked up, the tested form may be a part): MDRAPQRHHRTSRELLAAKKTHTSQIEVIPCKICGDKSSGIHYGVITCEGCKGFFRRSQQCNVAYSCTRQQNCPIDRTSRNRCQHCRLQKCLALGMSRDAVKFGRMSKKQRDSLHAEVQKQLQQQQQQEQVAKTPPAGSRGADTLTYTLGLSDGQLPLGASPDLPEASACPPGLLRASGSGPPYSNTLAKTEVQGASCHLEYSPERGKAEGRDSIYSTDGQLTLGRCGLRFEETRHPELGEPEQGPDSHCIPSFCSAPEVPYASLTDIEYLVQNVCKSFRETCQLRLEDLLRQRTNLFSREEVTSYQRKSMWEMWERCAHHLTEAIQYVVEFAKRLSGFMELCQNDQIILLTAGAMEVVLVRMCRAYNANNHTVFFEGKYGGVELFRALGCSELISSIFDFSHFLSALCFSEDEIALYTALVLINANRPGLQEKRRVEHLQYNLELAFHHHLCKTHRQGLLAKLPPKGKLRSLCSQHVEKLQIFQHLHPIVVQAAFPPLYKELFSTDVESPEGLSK
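Using a luciferase readout, inhibitors were identified by reduced reporter activity in Drosophila cells coexpressing a copper-inducible Gal4–ROR gamma fusion and UAS-driven Photinus luciferase, incubated 20 hr after 700 uM copper sulfate.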
Tau fibril ThT = tau fibrillization inhibition (ThT binding); recombinant tau K18 P301L, heparin-induced fibrillization, ThT fluorescence; Potency, µM (top dose mostly 57.4 µM), for the others: top-dose activity, negative = inhibition, most hits filed as inhibitors; actives 2.1% (n = 270,000); AID 1460; also: nearly all actives have a fitted effect of over 55% in size
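Tau K18 P301L fragment (15 uM unlabeled plus 0.24 uM Alexa 594-labeled) in 100 mM sodium acetate pH 7 with compound, fibrillization induced by 20 uM heparin for 6 hr at 37 C. Thioflavin T (30 uM) added, fluorescence read after 1 hr (ex 450, em 510 nm).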
Tau fluor cs = counter-screen for tau fibril formation inhibitors. tau K18 P301L (four-repeat tau fragment) Alexa594 fluorescence, heparin fibrillization. AID 1463. actives 0.93% (n = 280,000). Potency, µM (top dose mostly 57.7 µM), without a hit: top-dose activity change, negative = decrease; also: nearly all actives have a fitted effect of over 55% in size
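Human K18 P301L tau (15 uM unlabeled plus 0.24 uM Alexa 594-labeled, final) in 100 mM sodium acetate pH 7 was mixed with compound and 20 uM heparin and incubated 6 hr at 37 C.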
* hit, by the source's call; ? = inconclusive; . = not tested or not shown; ! = a repeat was not active; [ ] = another dose, or the depositor's remark. This is a sample that favours compounds with a hit; in the whole collection about 7.3% have one here. Calls follow the shape of the dose curve; as a rule, active = well fitted curve in the direction sought with a large enough effect; inconclusive = small, poorly fitted or top-dose-only effect, or another doubt; inactive = no such curve, though single readings can be large; an effect the other way counts as inactive or inconclusive. % is scaled to controls: 0 for no effect and ±100 for the full control effect; potency is read from the fitted curve at half-maximal effect.

SMILES	Tau FP inhib	VP16 counter	RORgamma inh	Tau fibril ThT	Tau fluor cs
O=C(NC1=NCCS1)c1cc(-c2cccnc2)nc2ccccc12	6.3%	-1.3%	11.2µM*	-15.8%	-15.5%
CCCCCC1=C(C(=O)OC)C(C(=O)OCC)N(S(=O)(=O)C(F)(F)F)c2ccccc21 (configuration not stated)	5.0%	-7.2%	12.5%	-14.4%	-13.0%
CCNc1ncc2nc(C)c(=O)n(Cc3cccc(OC)c3)c2n1	.	-0.1%	?	.	.
CCn1c(COc2ccccc2C)nnc1SCC(=O)CC(=O)Nc1ccccc1OC	-5.6%	12.6µM*	10µM*	?	-13.2%
Cc1sc2ncnc(N(C)CCc3ccccn3)c2c1C	1.1%	2.3%	-7.2%	-7.4%	2.9%
CC(C)(C)n1cnc2cc(NCc3ccccc3Cl)ccc21	3.1%	.	.	?	-24.4%
COc1ccc(NC(=O)CCNC(=O)c2ccco2)cc1S(=O)(=O)N(C)C	.	7.1%	30.6%	.	.
Clc1ccc(CNc2cc(-c3ccccc3)nc3nncn23)cc1	-8.1%	.	.	?	-23.9%
COc1ccc(-c2[nH]c(-c3ccc(C)cc3)nc2SCC(=O)NC2CCCC2)cc1	6.7%	-17.8%	?	?	?
Brc1ccc2nc(N3CCN(c4ccccc4)CC3)sc2c1	?	1.5%	23.6%	?	-15.6%
COCCN1C=C2C(=O)C(C)(OC(=O)CCC(=O)OC)C(=O)C(Br)=C2C=C1c1ccc(OC)cc1 (configuration not stated)	-5.1%[11.6 µM]	.	.	-11.4%[11.5 µM]	-9.3%[11.6 µM]
CC(NC(=S)Nc1ccccc1C(F)(F)F)C1CC2CCC1C2 (configuration not stated)	2.7%	10µM*	3.16µM*	-10.9%	-19.4%
O=C(NC(=S)Nc1ccccc1N1CCCC1)c1ccc(F)cc1	1.0%	-64.0%	1.58µM*	-6.4%	-10.1%
COC(=O)c1cc(NC(=S)Nc2cc(Cl)cc(Cl)c2)cc(C(=O)OC)c1	31.6µM*	-14.5%	-37.6%	-5.4%	?
C=CCN(C(C(=O)OC)C(C)C)S(=O)(=O)CCl (configuration not stated)	.	-1.1%	-13.6%	.	.
Cc1cc2c3c([nH]c2cc1S(=O)(=O)NCCCOC(C)C)CC(C)(C)CC3=O	.	-6.4%	?	.	.
Cc1ccc(-c2cn3ccc(C)cc3n2)cc1	0.9%	.	.	-1.2%	-5.6%
CCOC(=O)c1ccc(S(=O)(=O)N2CCN(CC(O)COc3ccc(C#N)cc3)CC2)cc1 (configuration not stated)	.	-1.7%	-2.4%	.	.
Cc1noc(C)c1-c1cncnc1-n1ccnc1	.	-8.4%	-6.5%	.	.
CC(=O)C1=C(C)NC(SCC(=O)c2ccccc2)=C(C#N)C1c1ccco1 (configuration not stated)	-2.3%	?	41.7%	22.4µM*	?
O=C(COc1cccc2ccccc12)NNC(=O)Nc1ccccc1	-5.4%	1.5%	4.7%	2.5%	-21.0%
C=C(C)COc1ccc(-c2[nH]ncc2Oc2ccccc2OCC)c(O)c1	?	-8.9%	-6.5%	?	3.98µM*[quencher]
Cn1cnnc1Sc1ccc(C(=O)OCC(=O)Nc2cc(Cl)cc(Cl)c2)cc1[N+](=O)[O-]	-3.7%	1.4%	1.0%	?	12.6µM*[quencher]
c1ccc(NCc2nc3ccccc3n2CCOc2ccccc2)cc1	2.3%	?	12.6µM*	-16.1%	?
COc1ccc(/C=C2/SC(=S)N(CCCC(=O)N3CCN(C)CC3)C2=O)cc1	.	2.51µM*	1.41µM*	.	.
SMILES	Tau FP inhib	VP16 counter	RORgamma inh	Tau fibril ThT	Tau fluor cs
CC(/C=N/N1CCN(c2ccccc2)CC1)=C\c1ccccc1	?	3.7%	16.0%	?	-8.1%
N#CC1=C(N)SC(N)=C(C#N)C1c1ccc([N+](=O)[O-])cc1	-11.5%	?	?	20µM*	?
Cc1cccc(Nc2nnc(SCC(=O)Nc3cccc(S(=O)(=O)N4CCCCC4)c3)s2)c1	-25.3%	-12.8%	?	-10.5%	12.6µM*[quencher]
OCCCc1n[nH]c(=S)n1-c1ccccc1	-6.3%[2.34 µM]	-0.6%	0.6%	?	-6.6%[2.34 µM]
CC(C)(C)c1ccc(C(=O)N/N=C/c2ccccn2)cc1	.	4.47µM*	1.41µM*	.	.
COc1ccc(C(Nc2ccccn2)c2ccc3ccc(C)nc3c2O)cc1C (configuration not stated)	2.8%	.	.	15.8µM*	-19.2%
Cc1ccccc1C(=O)Nc1ccccc1N1CCN(C(=O)c2ccccc2)CC1	.	1.8%	3.9%	.	.
COc1cccc(C(=O)Nc2ccc3c(cc2=O)[C@@H](NC(C)=O)CCc2cc(OC)c(OC)c(OC)c2-3)c1	.	-28.5%	11.8%	.	.
Cc1ccc(NC(=S)N2CCCCC2CO)cc1C (configuration not stated)	-7.6%	?	7.94µM*	-2.4%	-11.1%
CCN(C(=O)CN1C(=S)NC(C)(C)CC1C)c1ccc(C)c(C)c1 (configuration not stated)	-0.4%	?	7.08µM*	2.1%	4.4%
C/C(=C\C(=O)c1ccc(Br)cc1)Nc1ccc(Cl)cc1	2.1%	11.2µM*	7.08µM*	12.9%	11.5%
NC(=O)COC(=O)c1cccc(S(=O)(=O)N2CCN(c3ccccc3)CC2)c1	3.6%	-0.9%	42.0%	3.3%	5.4%
NNC(=S)NC1CCCCC1	-7.2%	7.08µM*	2.82µM*	-2.4%	-5.2%
O=C(NC1(O)C(=O)c2ccccc2C1=O)c1ccc(C(F)(F)F)cc1	?	2.1%	-8.3%	.	-15.3%
Cc1c(OC(C)C(=O)NCC2CCC(C(=O)O)CC2)ccc2c3c(c(=O)oc12)CCCC3 (configuration not stated)	.	-3.1%	2.2%	.	.
COc1cc(CNCc2ccccn2)ccc1OCc1cccc(Cl)c1	-3.2%	?	3.98µM*	2.1%	-9.1%
COc1ccccc1CNC(=O)C1CCN(S(=O)(=O)c2ccc3c(c2)CCCN3C(C)=O)CC1	-1.8%	.	.	-3.6%	-10.0%
O=c1cc(-c2ccccc2)[nH]n1-c1ccc([N+](=O)[O-])cc1	5.0%	?	?	12.6µM*	?
COc1cc(NC(=O)Cn2ccc3ccccc3c2=O)cc(OC)c1OC	-9.7%	.	.	-8.2%	-6.7%
